Measured values reported in ChEMBL document CHEMBL1157539, “Thousands of chemical starting points for antimalarial lead identification” (Nature, 2010).

How the values were obtained:
Assay type in all cases: functional
Plasmodium falciparum [1] = experiment: GSK_TCMDC: Inhibition of Plasmodium falciparum 3D7 in whole red blood cells, using parasite LDH activity as an index of growth. Test compounds present at 2uM
Plasmodium falciparum [2] = experiment: GSK_TCMDC: Inhibition of Plasmodium falciparum Dd2 in whole red blood cells, using parasite LDH activity as an index of growth. Test compounds present at 2uM
HepG2 = experiment: GSK_TCMDC: Percent inhibition of human HepG2 cell line. Test compounds present at 10uM.

Row | Structure (SMILES) | Inhibition (Plasmodium falciparum [1]) [%] | Inhibition (Plasmodium falciparum [2]) [%] | Inhibition (HepG2) [%]
1 | Cl.c1ccc2c(NCCCCCCNc3ccnc4ccccc34)ccnc2c1 | 100 | 12 | 43
2 | COc1ccc(NC(=O)/C=C/c2ccccc2Cl)cc1OCCN1CCC(NCc2ccccc2)CC1 | 100 | 100 | 28
3 | O=C(O)C(F)(F)F.c1cc(CN2CCN(c3ccncc3)CC2)cc(-c2cccc(-c3nc4ccccc4[nH]3)c2)c1 | 100 | 98 | 35
4 | Cn1nccc1C(=O)NCCNCc1cccc(-c2ccc(-c3nc4ccccc4[nH]3)cc2)c1.O=C(O)C(F)(F)F | 100 | 98 | 19
5 | CN(C)CCCn1cncc1-c1ccc2ncnc(Nc3ccc4c(cnn4Cc4ccccc4)c3)c2c1 | 100 | 77 | 17
6 | Cc1cccc(C(=O)N2CCN(Cc3cccc(NC(=O)c4cccs4)c3)CC2)c1.O=C(O)C(F)(F)F | 95 | 95 | 5
7 | CC1(CCc2ccccc2)N=C(Nc2ccc(Cl)cc2)N=C(N)C1c1ccc(Cl)c(Cl)c1 (configuration not stated) | 100 | 98 | 81
8 | O=C(Nc1ccc(Cl)cc1)Nc1ccc(-c2csc(-c3nc4ccccc4[nH]3)c2)cc1 | 90 | 40 | 59
9 | Cc1cc(N2CCCCC2)nc2ccc(NC(=O)c3cc(=O)c4ccccc4o3)cc12 | 98 | 19 | 15
10 | Cc1noc(C)c1-c1cccc(CNCc2ccc(-c3ccc(-c4nc5cc(C(F)(F)F)ccc5[nH]4)cc3)cc2)c1.O=C(O)C(F)(F)F | 100 | 97 | 35
11 | CC(C)C1=NC(=O)c2cc([N+](=O)[O-])ccc2CN1 | 98 | 0 | 6
12 | C=C(NC(=O)c1cc(C)cc(C)c1)C(=O)OC | 95 | 0 | 21
13 | COCc1ccc(CN2CCC(C(=O)Nc3ccc(-c4nc5ccccc5[nH]4)cc3)CC2)o1 | 97 | 13 | 13
14 | O=C(O)C(F)(F)F.O=S(=O)(NCCN1CCCC1)c1ccc(-c2ccc(CNCc3ccsc3)cc2)cc1F | 96 | 40 | 27
15 | N=c1ccn(CC(=NO)c2ccc(Cl)c(Cl)c2)cc1 | 87 | 81 | 23
16 | CN1CCc2cc(NS(=O)(=O)c3ccc(-c4ccc(Cl)s4)cc3)c(N3CCCCC3)cc2CC1.Cl | 98 | 29 | 14
17 | CCn1c(C)c(C)c2cc(C(=O)Nc3ccon3)ccc21 | 95 | 93 | 3
18 | O=C(NC1CCC(N2CCC(c3ccccc3C(F)(F)F)CC2)CC1)c1cc2ccccc2[nH]1 (configuration not stated) | 100 | 98 | 80
19 | COc1cc2nccc(Nc3ccc(NC(=O)c4ccc(C)cc4)c(O)c3)c2cc1OC.Cl | 100 | 77 | 96
20 | FC(F)(F)c1cnc(Sc2nnc(-c3ccncc3)o2)c(Cl)c1 | 96 | 96 | 10
21 | Cc1cc(N)c2cc(NC(=O)/C=C/c3ccc([N+](=O)[O-])cc3)ccc2n1 | 100 | 80 | 76
22 | O=C(NC1CCC(N2CCN(c3cccc(C(F)(F)F)c3)CC2)CC1)c1cc2ccccc2[nH]1 (configuration not stated) | 99 | 22 | 23
23 | C=C[C@H]1CN2CC[C@H]1C[C@@H]2[C@@H](O)c1ccnc2ccc(OC)cc12 [QUINIDINE] | 98 | 95 | 0
24 | COc1cccc(C(=O)NCc2cccs2)c1OCc1ccccc1 | 96 | 0 | 0
25 | C=CCc1cc(Cc2cnc(N)nc2N)cc(CCC)c1OC | 83 | 1 | 3
26 | Cc1cccc2nc(-c3ccc(-c4ccc(CN5CCCC(N)C5)cc4)cc3)[nH]c12.O=C(O)C(F)(F)F (configuration not stated) | 99 | 100 | 33
27 | CCOc1ccc2c(c1)OC(c1ccccc1)(C(F)(F)F)NC2=O (configuration not stated) | 100 | 98 | 0
28 | CN1CCC(N(Cc2ccc(-c3ccc(Cl)cc3)cc2)C(=O)Cn2c(CCc3cccc(F)c3F)cc(=O)c3ccccc32)CC1.O=C(O)C(O)C(O)C(=O)O | 97 | 88 | 93
29 | COc1cccc(CN2CCC3(CC2)CN(C(=O)Nc2ccc(Cl)c(Cl)c2)C3)c1 | 97 | 2 | 29
